Data on one sequence can be found in paper PMC7862700, “An all-to-all approach to the identification of sequence-specific readers for epigenetic DNA modifications on cytosine”.

Holding throughout (experiment): DAPPL (digital affinity profiling via proximity ligation, sequencing); 10 mM Tris-HCl pH 7.5, 50 mM NaCl, 1 mM DTT, 4% glycerol, room temperature, 30 min; GST-TFs on glutathione beads, 16-mer random dsDNA library, 0.1% formaldehyde crosslink after washing; high values mean tight binding
For one test, the target named is T1, FEV (Homo sapiens, UniProt Q99581 1-238).
T1 sequence: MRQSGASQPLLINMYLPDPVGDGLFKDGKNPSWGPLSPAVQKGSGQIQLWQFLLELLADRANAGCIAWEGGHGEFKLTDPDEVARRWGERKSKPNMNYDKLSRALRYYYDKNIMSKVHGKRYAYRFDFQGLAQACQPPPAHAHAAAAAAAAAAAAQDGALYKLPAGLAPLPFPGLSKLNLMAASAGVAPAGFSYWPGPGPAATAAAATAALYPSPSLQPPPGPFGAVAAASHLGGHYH
Particulars: protein: recombinant; tags: N-terminal GST; dsDNA, one strand shown. The method in brief:
(§1)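 Beads coated with glutathione captured GST-fused human transcription factors that had been expressed in yeast, and the factors were then given DNA barcodes and pooled with a tag-only sample. The pools were incubated with 200 nmole of a random double-stranded 16-mer DNA library in Tris/NaCl/DTT/glycerol buffer for 30 min at room temperature, washed, crosslinked with 0.1% formaldehyde and proximity-ligated with BsaI/T4 ligase at 37 °C for 1 h. PCR amplification and Illumina NextSeq500 sequencing came last. Binding signal is each hexamer's read frequency for a factor divided by its frequency for the tag-only sample.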

The target in the next test is ETV5 (Homo sapiens, UniProt P41161 1-510). Particulars: protein: recombinant; tags: N-terminal GST; dsDNA, one strand shown. The procedure, abridged:
as §1

For another test, the target named is HSF1 (Homo sapiens, UniProt Q00613 1-529). The following applies: protein: recombinant; tags: N-terminal GST; chain copies: 3; dsDNA, one strand shown. The procedure, abridged: as §1
HSF1, sequence (Q00613 whole entry): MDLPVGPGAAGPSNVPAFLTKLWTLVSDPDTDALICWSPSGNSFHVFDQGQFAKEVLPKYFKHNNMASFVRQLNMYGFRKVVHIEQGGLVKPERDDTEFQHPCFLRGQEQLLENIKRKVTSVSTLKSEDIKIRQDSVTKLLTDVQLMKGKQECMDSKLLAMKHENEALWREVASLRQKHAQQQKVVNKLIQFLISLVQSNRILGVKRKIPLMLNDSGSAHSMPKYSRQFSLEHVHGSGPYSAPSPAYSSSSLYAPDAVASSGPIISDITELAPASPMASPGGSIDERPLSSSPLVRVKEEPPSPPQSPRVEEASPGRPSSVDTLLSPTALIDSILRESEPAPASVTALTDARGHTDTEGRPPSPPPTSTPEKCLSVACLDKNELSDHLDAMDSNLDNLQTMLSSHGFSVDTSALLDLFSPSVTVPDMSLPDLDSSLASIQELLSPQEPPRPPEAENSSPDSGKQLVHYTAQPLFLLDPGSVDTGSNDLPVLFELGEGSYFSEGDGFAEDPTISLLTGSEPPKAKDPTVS
The next test concerns the target T2, SPIC (Homo sapiens, UniProt Q8N5J4 1-248).
T2 sequence: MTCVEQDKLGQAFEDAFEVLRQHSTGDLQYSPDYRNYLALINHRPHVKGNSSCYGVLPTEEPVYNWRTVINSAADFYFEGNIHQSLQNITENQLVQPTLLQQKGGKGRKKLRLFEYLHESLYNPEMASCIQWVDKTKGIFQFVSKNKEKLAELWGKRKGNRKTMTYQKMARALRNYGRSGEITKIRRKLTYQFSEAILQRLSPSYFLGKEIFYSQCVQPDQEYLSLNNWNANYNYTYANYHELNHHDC
Particulars: protein: recombinant; tags: N-terminal GST; dsDNA, one strand shown. The method in brief:
as §1

Another test addresses ELF4 (Homo sapiens, UniProt Q99607 1-663). The following applies: protein: recombinant; tags: N-terminal GST; dsDNA, one strand shown. The procedure, abridged: as §1
For a further test, the target named is T3, ELK4 (Homo sapiens, UniProt P28324-2 1-405).
T3 sequence: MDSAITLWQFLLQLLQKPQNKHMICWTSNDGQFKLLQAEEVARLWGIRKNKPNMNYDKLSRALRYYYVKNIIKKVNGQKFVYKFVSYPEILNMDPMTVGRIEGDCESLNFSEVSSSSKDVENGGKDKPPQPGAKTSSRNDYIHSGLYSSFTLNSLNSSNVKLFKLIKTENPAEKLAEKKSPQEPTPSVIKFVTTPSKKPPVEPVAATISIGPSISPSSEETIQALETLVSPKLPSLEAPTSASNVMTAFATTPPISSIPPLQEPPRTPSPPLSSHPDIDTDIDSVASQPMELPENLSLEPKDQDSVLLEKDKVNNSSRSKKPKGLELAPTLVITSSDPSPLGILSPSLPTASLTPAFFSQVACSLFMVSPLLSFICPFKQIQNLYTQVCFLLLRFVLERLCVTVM
The following applies: protein: recombinant; tags: N-terminal GST; dsDNA, one strand shown. The procedure, abridged:
as §1

For the next test, the target named is T4, ETV2 (Homo sapiens, UniProt O00321 1-342).
T4 sequence: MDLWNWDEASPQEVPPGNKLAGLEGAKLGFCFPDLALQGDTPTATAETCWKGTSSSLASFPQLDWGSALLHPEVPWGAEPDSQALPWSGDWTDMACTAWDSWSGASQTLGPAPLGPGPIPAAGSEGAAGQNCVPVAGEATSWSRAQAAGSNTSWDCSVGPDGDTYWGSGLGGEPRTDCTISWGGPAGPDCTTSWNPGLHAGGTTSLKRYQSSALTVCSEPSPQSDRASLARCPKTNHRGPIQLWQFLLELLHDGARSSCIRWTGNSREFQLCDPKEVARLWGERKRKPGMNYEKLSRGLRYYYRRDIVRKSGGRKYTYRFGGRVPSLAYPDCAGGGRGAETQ
Particulars: protein: recombinant; tags: N-terminal GST; dsDNA, one strand shown. The method in brief:
as §1

Another test concerns the target T5, ELF3 (Homo sapiens, UniProt P78545 1-371).
T5 sequence: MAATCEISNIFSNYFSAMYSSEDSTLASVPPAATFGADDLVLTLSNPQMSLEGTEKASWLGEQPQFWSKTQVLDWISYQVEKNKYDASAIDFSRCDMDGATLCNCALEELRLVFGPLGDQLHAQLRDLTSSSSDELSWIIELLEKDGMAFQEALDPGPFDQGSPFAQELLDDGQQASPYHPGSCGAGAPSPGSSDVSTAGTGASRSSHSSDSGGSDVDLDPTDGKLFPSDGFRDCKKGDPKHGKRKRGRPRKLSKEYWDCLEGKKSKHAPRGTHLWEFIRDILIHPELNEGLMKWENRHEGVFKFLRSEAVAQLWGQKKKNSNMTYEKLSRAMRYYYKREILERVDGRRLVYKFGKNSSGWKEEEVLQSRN
The following applies: protein: recombinant; tags: N-terminal GST; dsDNA, one strand shown. The procedure, abridged:
as §1

The target in the next test is CRX (Homo sapiens, UniProt O43186 1-299). The following applies: protein: recombinant; tags: N-terminal GST; dsDNA, one strand shown. The method in brief: as §1
CRX, sequence (O43186 whole entry): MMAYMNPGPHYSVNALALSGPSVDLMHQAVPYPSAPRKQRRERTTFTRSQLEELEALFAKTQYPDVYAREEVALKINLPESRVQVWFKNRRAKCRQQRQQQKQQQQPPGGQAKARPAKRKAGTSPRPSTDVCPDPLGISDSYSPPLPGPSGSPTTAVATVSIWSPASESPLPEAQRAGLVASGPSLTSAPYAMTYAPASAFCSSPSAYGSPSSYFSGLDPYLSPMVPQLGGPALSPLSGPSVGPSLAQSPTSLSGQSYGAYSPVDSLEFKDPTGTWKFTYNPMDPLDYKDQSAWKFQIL
For another test, the target named is ETV1 (Homo sapiens, UniProt P50549 1-477). Particulars: protein: recombinant; tags: N-terminal GST; dsDNA, one strand shown. The procedure, abridged: as §1
ETV1, sequence (P50549 whole entry): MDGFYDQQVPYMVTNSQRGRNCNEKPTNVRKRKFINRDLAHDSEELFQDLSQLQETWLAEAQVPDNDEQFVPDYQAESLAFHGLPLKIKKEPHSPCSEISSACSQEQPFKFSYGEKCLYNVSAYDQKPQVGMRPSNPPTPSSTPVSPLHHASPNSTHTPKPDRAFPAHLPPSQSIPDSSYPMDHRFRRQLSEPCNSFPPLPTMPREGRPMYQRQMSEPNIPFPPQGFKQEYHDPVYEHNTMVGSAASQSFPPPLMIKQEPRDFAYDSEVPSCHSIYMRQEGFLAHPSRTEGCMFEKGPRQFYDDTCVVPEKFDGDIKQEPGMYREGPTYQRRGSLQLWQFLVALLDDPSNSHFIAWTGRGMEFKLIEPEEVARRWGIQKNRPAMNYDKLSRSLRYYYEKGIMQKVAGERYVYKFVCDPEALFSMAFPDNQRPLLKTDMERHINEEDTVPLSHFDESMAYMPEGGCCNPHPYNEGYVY
Another test addresses T6, ERF (Homo sapiens, UniProt P50548 1-548).
T6 sequence: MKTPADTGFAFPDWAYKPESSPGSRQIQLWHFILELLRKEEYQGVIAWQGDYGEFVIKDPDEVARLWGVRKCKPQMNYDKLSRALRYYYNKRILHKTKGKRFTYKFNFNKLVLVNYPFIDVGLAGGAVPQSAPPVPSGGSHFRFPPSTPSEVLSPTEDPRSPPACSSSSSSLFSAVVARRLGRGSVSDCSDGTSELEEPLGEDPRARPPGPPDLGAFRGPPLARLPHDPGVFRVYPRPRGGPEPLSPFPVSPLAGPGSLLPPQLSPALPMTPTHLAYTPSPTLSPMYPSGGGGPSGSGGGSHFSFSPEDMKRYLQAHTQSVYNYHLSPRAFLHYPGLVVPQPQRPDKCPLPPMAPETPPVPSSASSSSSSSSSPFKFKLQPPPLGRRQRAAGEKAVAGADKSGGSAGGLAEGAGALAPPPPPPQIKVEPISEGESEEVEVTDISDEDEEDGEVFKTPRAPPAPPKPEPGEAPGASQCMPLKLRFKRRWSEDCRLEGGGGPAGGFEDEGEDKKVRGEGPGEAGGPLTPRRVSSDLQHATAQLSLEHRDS
Particulars: protein: recombinant; tags: N-terminal GST; dsDNA, one strand shown. The method in brief:
as §1

A further test has as its target T7, ETV3L (Homo sapiens, UniProt Q6ZN32 1-361).
T7 sequence: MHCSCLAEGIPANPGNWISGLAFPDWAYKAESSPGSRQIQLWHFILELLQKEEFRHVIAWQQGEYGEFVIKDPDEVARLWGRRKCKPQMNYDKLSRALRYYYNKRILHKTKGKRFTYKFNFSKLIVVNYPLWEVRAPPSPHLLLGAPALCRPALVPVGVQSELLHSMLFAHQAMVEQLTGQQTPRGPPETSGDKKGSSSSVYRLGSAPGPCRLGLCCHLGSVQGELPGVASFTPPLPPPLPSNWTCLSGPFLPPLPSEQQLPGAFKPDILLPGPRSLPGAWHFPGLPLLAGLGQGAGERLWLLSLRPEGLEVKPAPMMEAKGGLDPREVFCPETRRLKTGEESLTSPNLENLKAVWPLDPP
Particulars: protein: recombinant; tags: N-terminal GST; dsDNA, one strand shown. The method in brief:
as §1

The target in a further test is T8, ETS2 (Homo sapiens, UniProt P15036 1-469).
T8 sequence: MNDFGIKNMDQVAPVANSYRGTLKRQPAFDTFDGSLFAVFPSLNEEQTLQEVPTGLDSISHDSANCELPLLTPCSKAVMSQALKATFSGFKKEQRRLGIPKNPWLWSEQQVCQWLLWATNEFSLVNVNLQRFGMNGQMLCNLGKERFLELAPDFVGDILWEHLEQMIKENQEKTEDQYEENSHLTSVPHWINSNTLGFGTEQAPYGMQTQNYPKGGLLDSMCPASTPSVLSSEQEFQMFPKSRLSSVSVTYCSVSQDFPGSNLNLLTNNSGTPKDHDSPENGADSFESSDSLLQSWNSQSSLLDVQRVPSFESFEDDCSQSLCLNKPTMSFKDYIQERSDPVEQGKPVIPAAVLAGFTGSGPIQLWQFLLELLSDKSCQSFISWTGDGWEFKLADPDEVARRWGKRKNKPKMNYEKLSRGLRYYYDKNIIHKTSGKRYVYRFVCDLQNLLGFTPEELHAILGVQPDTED
The following applies: protein: recombinant; tags: N-terminal GST; dsDNA, one strand shown. The procedure, abridged:
as §1

Another test has as its target T9, SPDEF (Homo sapiens, UniProt O95238 1-335).
T9 sequence: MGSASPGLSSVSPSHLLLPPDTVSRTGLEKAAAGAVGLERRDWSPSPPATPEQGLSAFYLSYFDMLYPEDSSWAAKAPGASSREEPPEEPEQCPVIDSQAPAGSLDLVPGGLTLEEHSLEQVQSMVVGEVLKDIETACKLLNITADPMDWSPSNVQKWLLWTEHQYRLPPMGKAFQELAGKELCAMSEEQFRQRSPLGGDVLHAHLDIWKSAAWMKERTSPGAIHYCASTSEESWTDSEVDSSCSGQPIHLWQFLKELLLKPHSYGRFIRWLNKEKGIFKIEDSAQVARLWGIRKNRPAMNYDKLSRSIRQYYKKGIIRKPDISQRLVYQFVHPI
Particulars: protein: recombinant; tags: N-terminal GST; dsDNA, one strand shown. The procedure, abridged: as §1

A further test concerns the target T10, ETV7 (Homo sapiens, UniProt Q9Y603 1-341).
T10 sequence: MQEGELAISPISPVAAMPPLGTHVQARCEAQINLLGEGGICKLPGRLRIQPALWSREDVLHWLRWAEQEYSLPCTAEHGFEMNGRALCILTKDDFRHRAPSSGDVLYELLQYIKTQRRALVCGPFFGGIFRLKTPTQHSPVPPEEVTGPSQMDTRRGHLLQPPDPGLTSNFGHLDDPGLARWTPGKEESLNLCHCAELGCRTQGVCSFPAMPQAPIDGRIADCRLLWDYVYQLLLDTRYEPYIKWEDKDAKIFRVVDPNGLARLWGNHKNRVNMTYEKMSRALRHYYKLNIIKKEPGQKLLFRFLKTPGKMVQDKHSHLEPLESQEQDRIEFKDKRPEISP
Particulars: protein: recombinant; tags: N-terminal GST; dsDNA, one strand shown. The method in brief:
as §1

The target in a further test is T11, ELF5 (Homo sapiens, UniProt Q9UKW6-2 1-255).
T11 sequence: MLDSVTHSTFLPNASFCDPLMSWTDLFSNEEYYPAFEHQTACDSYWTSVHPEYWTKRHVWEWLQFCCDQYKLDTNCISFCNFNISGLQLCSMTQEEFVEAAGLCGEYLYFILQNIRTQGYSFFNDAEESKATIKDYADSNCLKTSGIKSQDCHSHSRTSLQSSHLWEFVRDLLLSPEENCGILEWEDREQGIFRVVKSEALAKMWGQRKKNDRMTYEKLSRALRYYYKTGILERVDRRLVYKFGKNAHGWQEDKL
The following applies: protein: recombinant; tags: N-terminal GST; dsDNA, one strand shown. The procedure, abridged: as §1

The next test deals with T12, ETV3 (Homo sapiens, UniProt P41162-2 1-143).
T12 sequence: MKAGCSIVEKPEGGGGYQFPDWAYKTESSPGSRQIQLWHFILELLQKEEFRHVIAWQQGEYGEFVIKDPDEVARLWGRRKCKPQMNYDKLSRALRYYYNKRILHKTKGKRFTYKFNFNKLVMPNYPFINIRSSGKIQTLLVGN
The following applies: protein: recombinant; tags: N-terminal GST; dsDNA, one strand shown. The procedure, abridged:
as §1

The next test addresses ETV6 (Homo sapiens, UniProt P41212 1-452). The following applies: protein: recombinant; tags: N-terminal GST; dsDNA, one strand shown. The method in brief: as §1

ELF4, sequence (Q99607 whole entry): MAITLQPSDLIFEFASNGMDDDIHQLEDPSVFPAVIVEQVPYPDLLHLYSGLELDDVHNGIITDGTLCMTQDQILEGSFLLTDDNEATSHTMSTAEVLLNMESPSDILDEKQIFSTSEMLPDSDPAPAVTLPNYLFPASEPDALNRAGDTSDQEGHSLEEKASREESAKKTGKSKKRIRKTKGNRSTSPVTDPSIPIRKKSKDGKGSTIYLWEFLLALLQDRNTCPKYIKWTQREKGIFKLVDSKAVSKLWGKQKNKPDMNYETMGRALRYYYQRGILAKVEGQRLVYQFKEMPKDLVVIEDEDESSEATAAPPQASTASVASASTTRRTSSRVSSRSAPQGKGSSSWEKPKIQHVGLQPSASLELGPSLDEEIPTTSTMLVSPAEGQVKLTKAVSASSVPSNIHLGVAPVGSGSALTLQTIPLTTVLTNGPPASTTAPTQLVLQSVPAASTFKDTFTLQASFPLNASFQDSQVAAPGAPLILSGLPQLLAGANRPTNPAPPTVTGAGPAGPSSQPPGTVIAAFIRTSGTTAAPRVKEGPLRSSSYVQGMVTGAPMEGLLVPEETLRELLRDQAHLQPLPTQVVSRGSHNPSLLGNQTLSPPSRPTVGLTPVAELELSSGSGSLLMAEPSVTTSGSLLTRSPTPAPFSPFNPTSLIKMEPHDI
ETV6, sequence (P41212 whole entry): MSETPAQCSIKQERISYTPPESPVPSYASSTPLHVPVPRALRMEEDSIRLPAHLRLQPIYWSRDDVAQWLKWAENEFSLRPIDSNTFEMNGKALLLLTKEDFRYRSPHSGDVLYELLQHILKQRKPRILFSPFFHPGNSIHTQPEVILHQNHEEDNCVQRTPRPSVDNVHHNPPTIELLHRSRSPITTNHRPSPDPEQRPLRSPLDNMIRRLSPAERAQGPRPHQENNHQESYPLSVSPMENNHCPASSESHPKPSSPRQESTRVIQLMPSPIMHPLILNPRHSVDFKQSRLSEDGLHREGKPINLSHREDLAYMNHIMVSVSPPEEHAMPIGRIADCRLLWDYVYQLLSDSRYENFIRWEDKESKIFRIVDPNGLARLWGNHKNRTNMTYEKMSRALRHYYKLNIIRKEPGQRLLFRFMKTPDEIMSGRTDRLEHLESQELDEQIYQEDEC
ETV5, sequence (P41161 whole entry): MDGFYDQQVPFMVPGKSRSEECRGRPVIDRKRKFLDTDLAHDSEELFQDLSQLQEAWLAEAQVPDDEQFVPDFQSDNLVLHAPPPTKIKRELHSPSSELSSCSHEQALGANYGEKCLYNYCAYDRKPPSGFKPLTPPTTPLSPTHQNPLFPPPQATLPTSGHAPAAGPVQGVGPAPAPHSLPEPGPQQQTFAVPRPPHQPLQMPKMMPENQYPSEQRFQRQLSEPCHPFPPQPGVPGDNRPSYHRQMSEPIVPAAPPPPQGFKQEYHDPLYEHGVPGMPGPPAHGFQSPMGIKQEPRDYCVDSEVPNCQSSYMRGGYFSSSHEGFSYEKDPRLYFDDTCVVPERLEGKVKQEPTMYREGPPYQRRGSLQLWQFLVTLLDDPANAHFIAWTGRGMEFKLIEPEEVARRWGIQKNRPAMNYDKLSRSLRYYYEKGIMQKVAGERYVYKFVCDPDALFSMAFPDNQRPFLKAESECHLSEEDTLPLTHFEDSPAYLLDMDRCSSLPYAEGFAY

Consider AATCTT, for which the binding signal with FEV is 1.29 fold enrichment (6-mer frequency, TF over GST control); in the test with ETV5 it was 1.35 fold enrichment (6-mer frequency, TF over GST control); in the test with HSF1, 2.17 fold enrichment (6-mer frequency, TF over GST control); with SPIC, 1.38 fold enrichment (6-mer frequency, TF over GST control); with ELF4, 1.31 fold enrichment (6-mer frequency, TF over GST control); with ELK4, 1.36 fold enrichment (6-mer frequency, TF over GST control). For the same sequence, the binding signal with ETV2 was 1.38 fold enrichment (6-mer frequency, TF over GST control); in the test with ELF3, 1.4 fold enrichment (6-mer frequency, TF over GST control); with CRX, 2.54 fold enrichment (6-mer frequency, TF over GST control); with ETV1, 1.39 fold enrichment (6-mer frequency, TF over GST control); with ERF, 1.26 fold enrichment (6-mer frequency, TF over GST control); in the test with ETV3L, 1.38 fold enrichment (6-mer frequency, TF over GST control). The binding signal in the test with ETS2 was 1.41 fold enrichment (6-mer frequency, TF over GST control); in the test with SPDEF, 1.27 fold enrichment (6-mer frequency, TF over GST control); in the test with ETV7 it was 1.31 fold enrichment (6-mer frequency, TF over GST control); with ELF5 it was 1.43 fold enrichment (6-mer frequency, TF over GST control); with ETV3, 1.31 fold enrichment (6-mer frequency, TF over GST control); with ETV6, 1.31 fold enrichment (6-mer frequency, TF over GST control).
